{"source": "PubChem BioAssay AID686978", "about": "(National Center for Advancing Translational Sciences (NCATS), 2013)", "note": "Screen size: about 420,000 compounds; about 64,000 (15%) were called active. Inconclusive results (about 27%) are left out. Calls come from the whole dose curve; as a rule, active = well fitted inhibition curve with a large enough effect; inconclusive = small, poorly fitted or top-dose-only effect; inactive = flat fitted curve, though single readings scatter. These entries were drawn from the full list. A call without a number means that no potency is given here. Potency is the fitted concentration of half-maximal effect.", "data": [{"assay": "qHTS for Inhibitors of human tyrosyl-DNA phosphodiesterase 1 (TDP1): qHTS in cells in absence of CPT; note: nearly all actives have a fitted effect of over 55% in size", "details": "DT40 Tdp1-/- hTDP1 cells, no CPT, ATP luminescence, 48 h; activity change, negative = growth inhibition: at 46.2 µM (top of the series)", "procedure,_shortened": "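A cellular qHTS used chicken DT40 cells lacking endogenous Tdp1 but carrying stably transfected human TDP1. Compounds were applied without camptothecin, and cell growth kinetics were judged by ATP-dependent luminescence after ≥48 hr.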", "values": [{"smiles": "Cc1ccc(C(C)C)cc1OCCN1CCCC1", "Potency": "inactive"}, {"smiles": "Cc1noc(C)c1COc1ccccc1C(=O)N(C)CC(=O)Nc1cccc(F)c1", "Potency": "inactive"}, {"smiles": "O=C(Oc1cc(OC(=O)c2ccccc2)c2c(c1)OC(c1ccc(OC(=O)c3ccccc3)c(OC(=O)c3ccccc3)c1)[C@@H](OC(=O)c1ccccc1)C2)c1ccccc1", "note": "(stereo partly specified)", "Potency": "inactive"}, {"smiles": "CCOc1ccc(S(=O)(=O)NCCSc2ccccc2)cc1", "Potency": "inactive"}, {"smiles": "CCC(C)(C)NC(=O)C(c1ccc(O)cc1)N(C(=O)Cn1nnc2ccccc21)c1ccc(NC(C)=O)cc1", "note": "(stereo unspecified)", "Potency": "inactive"}, {"smiles": "Cc1cccc(C)c1NC(=O)CN1C(=O)C(C)Oc2ccccc21", "note": "(stereo unspecified)", "Potency": "inactive"}, {"smiles": "COc1cc(N2C(=O)CC3(CCCC3)CC2=O)cc(OC)c1OC", "Potency": "inactive"}, {"smiles": "CCOc1cc(C(=O)O)ccc1OCCOc1ccccc1", "Potency": "inactive"}, {"smiles": "CCc1cc2c(cc3c(=O)n(CC(=O)NCCc4ccc(OC)c(OC)c4)ncn32)s1", "Potency": "inactive"}, {"smiles": "CC1CCCCC1NC(=O)c1cn(C)c2ccc(S(=O)(=O)N3CCOCC3)cc2c1=O", "note": "(stereo unspecified)", "Potency": "inactive"}, {"smiles": "CC(=O)N(CN1C(=O)C2CC=CCC2C1=O)c1cccc(Cl)c1", "note": "(stereo unspecified)", "Potency": "inactive"}, {"smiles": "CC1CN(C(=O)c2cc(COc3c(F)cccc3F)on2)CCN1C", "note": "(stereo unspecified)", "Potency": "inactive"}, {"smiles": "CCOC(=O)c1c(C)n(S(=O)(=O)c2ccc(C)cc2C)c2ccc(NS(=O)(=O)c3ccc(C)cc3C)cc12", "Potency": "20.6 µM (active)"}, {"smiles": "CCN(CC(=O)NC1CCS(=O)(=O)C1)c1nc(-c2cccnc2)nc2ccccc12", "note": "(stereo unspecified)", "Potency": "inactive"}, {"smiles": "O=C(O)C1CCCN(CCC=C(c2ccccc2)c2ccccc2)C1", "note": "(stereo unspecified)", "Potency": "inactive"}, {"smiles": "CNc1cc(-c2c(OC)cccc2OC)ncn1", "Potency": "inactive"}, {"smiles": "CCS(=O)(=O)Nc1ccc(C2=NN(S(=O)(=O)c3ccc(F)cc3)C(c3ccco3)C2)cc1", "note": "(stereo unspecified)", "Potency": "inactive"}, {"smiles": "CCOCCCN(C(=O)Cn1nnc(-c2ccc(OC)c(OC)c2)n1)C(CC)C(=O)NC1CCCC1", "note": "(stereo unspecified)", "Potency": "inactive"}, {"smiles": "Cc1cccc2cc(CN(Cc3ccc4c(c3)OCO4)Cc3nnnn3C3CCCC3)c(=O)[nH]c12", "Potency": "16.4 µM (active)"}, {"smiles": "CC(=O)Nc1ccc(S(=O)(=O)Oc2ccc(/C=N/N=C3/NC(=O)C(CC(=O)O)S3)cc2)cc1", "note": "(stereo unspecified)", "Potency": "inactive"}, {"smiles": "c1ccc(CNc2ncnc3[nH]ncc23)cc1", "Potency": "23.1 µM (active)"}, {"smiles": "Cc1ccc(C)c(NC(=O)COC(=O)CSc2ccccc2)c1", "Potency": "inactive"}, {"smiles": "CC(=O)Nc1ccc(NC(=O)CC2CCCC2)cc1", "Potency": "inactive"}, {"smiles": "O=C(Nc1ccccc1F)c1ccc(S(=O)(=O)N2CCCCCC2)cc1", "Potency": "inactive"}, {"smiles": "Cc1ccccc1CN1CCN(C(=O)c2cccc(F)c2)CC1", "Potency": "inactive"}, {"smiles": "O=C(CNc1ccccc1N1CCCC1=O)Nc1cc(Cl)ccc1-n1cncn1", "Potency": "inactive"}, {"smiles": "O=C(O)c1ccc2c3c(cccc13)C(=O)N(OS(=O)(=O)c1ccccc1)C2=O", "Potency": "inactive"}, {"smiles": "O=C(CC(c1cccs1)N1Cc2ccccc2C1=O)Nc1ccc(F)cc1F", "note": "(stereo unspecified)", "Potency": "16.4 µM (active)"}, {"smiles": "COc1ccc(-n2c(C)csc2=S)cc1", "Potency": "inactive"}, {"smiles": "COc1ccc(C(=O)Nc2nc(-c3ccc(OC)cc3)c(-c3ccc([N+](=O)[O-])cc3)s2)cc1", "Potency": "9.2 µM (active)"}, {"smiles": "O=C(NCc1ccc(Cl)cc1)c1ccc2c(c1)nnn2C1CCCC1", "Potency": "inactive"}, {"smiles": "Cc1ccsc1CN(C(=O)c1oc2ccc(Br)cc2c1C)C1CCS(=O)(=O)C1", "note": "(stereo unspecified)", "Potency": "6.51 µM (active)"}, {"smiles": "COc1ccc(-c2nnc(SCc3cccnc3)o2)cc1", "Potency": "inactive"}, {"smiles": "COc1ccc(N2C(=O)CN=C2Nc2cccc(C)c2C)cc1OC", "Potency": "inactive"}, {"smiles": "CCOC(=O)c1ccc(NC(=O)Cn2nnc(-c3ccc(C)cc3)n2)cc1", "Potency": "inactive"}, {"smiles": "C(=C\\c1ccccc1)/CSc1nnc(-c2cccnc2)n1Cc1ccco1", "Potency": "inactive"}, {"smiles": "CN1CCCN(S(=O)(=O)c2ccc3c(c2)OCCO3)CC1", "Potency": "inactive"}, {"smiles": "COc1ccc(CCNC(=O)COC(=O)c2cnc(Cl)c(Cl)c2)cc1", "Potency": "inactive"}, {"smiles": "Cc1nc(N)c(Br)c(C)c1Br", "Potency": "inactive"}, {"smiles": "CSc1c(SCc2ccccc2)cnn(Cc2ccccc2)c1=O", "Potency": "inactive"}, {"smiles": "CCOc1ccc(S(=O)(=O)N2CCN(C(=S)NCC3CCCO3)CC2)cc1", "note": "(stereo unspecified)", "Potency": "inactive"}, {"smiles": "CC(C)(C)OC(=O)C[C@@H]1C/C=C\\C[C@@H](CC(=O)N[C@H](CO)Cc2ccccc2)C(=O)NC[C@@H](c2ccccc2)OC1=O", "Potency": "20.6 µM (active)"}, {"smiles": "CCOC(=O)c1c(NC(=O)Cc2coc3ccc(CC)cc23)sc2c1CCC2", "Potency": "inactive"}, {"smiles": "COc1ccc(-c2nnc(SC(C)C#N)o2)cc1", "note": "(stereo unspecified)", "Potency": "inactive"}, {"smiles": "CCN(CC)Cc1cc(C(C)=O)ccc1O", "Potency": "inactive"}, {"smiles": "COc1cnc(-c2ccccn2)nc1Oc1ccc(C(C)(C)C)cc1", "Potency": "4.61 µM (active)"}, {"smiles": "CCN(CC)c1ccc([N+](=O)[O-])cc1C(=O)O", "Potency": "inactive"}, {"smiles": "COCCNC(=O)CSc1nc2c(n1-c1ccccc1)CCCC2", "Potency": "inactive"}, {"smiles": "CCCOc1ccc(N/C=C/C(=O)C(C)(C)C)cc1", "Potency": "inactive"}, {"smiles": "Cc1nc2c(c(C)nn2-c2ccccc2)c(C)c1C", "Potency": "inactive"}, {"smiles": "C=CCN(CC=C)C(=O)CN1C(=O)c2ccccc2C1=O", "Potency": "inactive"}, {"smiles": "COc1ccccc1Cn1c(C)nnc1-c1cnn(C)c1N", "Potency": "inactive"}, {"smiles": "Cc1ccc(S(=O)(=O)c2cc3c(=O)n4cccc(C)c4nc3n(CCc3ccccc3)c2=N)cc1C", "Potency": "inactive"}, {"smiles": "CN(Cc1nc2ccccc2s1)C(=O)c1ccc(F)cc1", "Potency": "inactive"}, {"smiles": "COc1ccc(CNC(=O)C(NS(=O)(=O)c2cccc3nsnc23)C(C)C)cc1", "note": "(stereo unspecified)", "Potency": "inactive"}, {"smiles": "CCOC(=O)N1CCC(NC(=O)CCc2cn(C)c3ccccc23)CC1", "Potency": "inactive"}, {"smiles": "FC(F)(F)c1ccc(-c2cccc3c2C2CC3CCN2Cc2ccccc2)cc1", "note": "(stereo unspecified)", "Potency": "13 µM (active)"}, {"smiles": "CCOC(=O)c1c(-c2cccc(C)c2)csc1NC(=O)c1c(-c2ccccc2)noc1C", "Potency": "23.1 µM (active)"}, {"smiles": "CC1COC2C(O1)N(S(C)(=O)=O)CCN2S(C)(=O)=O", "note": "(stereo unspecified)", "Potency": "inactive"}, {"smiles": "Cc1ccc(S(=O)(=O)NC2(C(F)(F)F)NC(=O)N(CCc3ccccc3)C2=O)cc1", "note": "(stereo unspecified)", "Potency": "inactive"}, {"smiles": "COc1cc(C(=O)Nc2ccc(OCc3cc(=O)n4cc(C)sc4n3)cc2)cc(OC)c1OC", "Potency": "inactive"}, {"smiles": "CCOC(=O)N1CCN(C(=O)CSc2nc(=O)n3cccc(C)c3n2)CC1", "Potency": "inactive"}, {"smiles": "COc1cc(C(C)=O)ccc1OC(=O)CN1C(=O)c2ccccc2C1=O", "Potency": "inactive"}, {"smiles": "CCOC(=O)C1=NN(c2ccc(Cl)cc2)/C(=C/C2=NCCc3cc(OC)c(OC)cc32)S1", "Potency": "inactive"}, {"smiles": "CCCSc1nc2sc3c(c2c(=O)n1-c1ccc(OC)cc1)CCN(C)C3", "Potency": "14.6 µM (active)"}, {"smiles": "O=C(CN1CCc2cc3c(cc2C1)OCCCO3)Nc1ccccc1", "Potency": "25.9 µM (active)"}]}]}
